# PPC-1+TRAIL kill = compounds killing PPC-1 cancer cells with TRAIL present, primary screen, TRAIL potentiator project, ATPLite luminescence, uHTS; PPC-1 cells + TRAIL, ATPLite viability luminescence; cell killing (% activity), % at 4 µM or 5 µM; 220,000 tested, 0.41% active; AID 1443, 2008;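 active = cell killing above 50% in the first pass at 4 µM, then a duplicate retest at 5 µM averaging 50% or more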;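 also: plate controls were cells with TRAIL plus DMSO for no effect and medium-only wells lacking cells for full effect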
# HSP90 inh = HSP90 inhibitors, primary screen, cell lysate, luminescence; Heat shock protein HSP 90 (rabbit reticulocyte lysate; luciferase refolding); Rabbit reticulocyte lysate, luciferase refolding luminescence, 3 h; inhibition, % at 5.6 µM; 290,000 tested, 0.91% active;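 active = inhibition above the screen-wide mean plus 3 SD, computed separately per campaign, cut at about 16% in these data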;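 also: 0% = DMSO wells and 100% = 60 µM geldanamycin wells; inhibitors lower the luminescence because luciferase stays unfolded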
# Platelet DG rel = inhibitors of platelet dense granule secretion, primary screen, cell-based, MLPCN, human platelets. human platelet-rich plasma, SFLLRN dense granule ATP release, luminescence. inhibition, %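 (compounds screened at 7.5 µM in platelet-rich plasma)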. 300,000 tested, 0.22% active;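 active = mean replicate score, as percent of positive control, at or above 50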
# C8 TRAIL sens = viability loss with TRAIL in NB7+C8 cells, primary screen, TRAIL sensitizer project, cell-based, ATPlite luminescence | inhibition (viability loss, TRAIL sensitization), % at 10 µM | 360,000 tested, 1% active | AID 624354, 2012;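 active = compounds causing at least 50% loss of cell viability in the single-dose screen, relative to plate controls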
# TROY NFkB inh = inhibitors of TROY-driven NF-kB signaling, primary screen, Q293 LMP1-TROYcd cells, NF-kB luciferase, uHTS; Q293 LMP1-TROYcd NF-kB luciferase reporter, 4 h; inhibition, % at 10 µM; 360,000 tested, 0.98% active; AID 1347056, 2019;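 active = compounds whose plate-normalised and pattern-corrected inhibition of the luciferase reporter signal at the single screening dose is 50% or more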
# TWEAK-Fn14 inh = inhibitors of TWEAK-Fn14 signaling, primary screen, luciferase reporter cells, uHTS; TWEAK-stimulated Fn14 reporter cells, luciferase luminescence, 8 h; inhibition, % at 10 µM; 360,000 tested, 2% active; in the data active = inhibition above about 50%
# * marks the source's active call; other numbers are inactive results; i = inactive; nt = no result shown; ! = a repeat was not active. Hits are enriched below; roughly 3.5% of the tested compounds scored in any of these assays.
SMILES,PPC-1+TRAIL kill,HSP90 inh,Platelet DG rel,C8 TRAIL sens,TROY NFkB inh,TWEAK-Fn14 inh
COc1ccc(C(=O)C(CN2CCOCC2)c2ccccc2)cc1 (stereo not given),-13,2,-2,2,5,37
[O-][n+]1c2c(c3c4non(O)c4ccc31)CCCC2,20,6,9,-18,51*,0
CC(=O)c1ccc(NC(=O)/C(=C\c2ccc(F)cc2)NC(=O)c2ccco2)cc1,nt,-2,-1,-5,16,11
CN(C)c1ccc(-c2noc(-c3ccccc3O)n2)cc1,33,3,2,41,27,76*
CCc1nc(Nc2cccc(O)c2)c2oc3ccccc3c2n1,nt,2,1,8,76*,70*
Cc1cccc(NC(=O)CCc2ccc(N3C(N)=NC(N)=NC3(C)C)cc2)c1,nt,nt,nt,80*,-6,-11
CC(C)[C@@H]1N[C@]2(C(=O)Nc3ccccc32)[C@@H]2C(=O)N(c3cccc(C(F)(F)F)c3)C(=O)[C@@H]21,16,2,2,-7,-1,-3
CC1=NN(c2ccccc2)C(=O)/C1=C/C=C/c1ccc(N(C)C)cc1,30,-7,15,18,-5,10
COc1ccc(NS(=O)(=O)c2ccc3oc(SCc4ccc(F)cc4)nc3c2)cc1,8,5,3,27,51*,48
CN(c1ccc(C(=O)Nc2ccc3c(c2)n(C)c(=O)n3C)cc1)S(C)(=O)=O,nt,1,16,5,-18,-8
c1ccc2c(c1)OCC(c1csc3ncnc(N4CCCCC4)c13)O2 (stereo not given),6,6,0,-2,33,50*
COc1cc2c3nnc(-c4ccc(F)cc4)c-3cn(Cc3ccc(C)cc3)c2cc1OC,15,-1,13,84*,-18,i
O=C(NC1CCCC1)c1sc(=S)n2c1[nH]c(=O)c1ccccc12,-20,6,7,9,72*,-3
Cc1cnc(C2OCCO2)c2cccc(N)c12,nt,nt,nt,-3,7,5
O=C(C(=Cc1ccc(F)cc1)C(=O)c1ccccc1)c1ccccc1,nt,nt,nt,20,-56,78*
Cc1cccc(C(=O)Nc2ccc(C(=O)/C=C/c3ccncc3)cc2)c1,nt,7,1,19,58*,-13
O=C(NN1C(=O)C2C3C=CC([C@@H]2C1=O)C31CC1)c1ccccc1 (stereo not given in full),19,-3,1,-10,-23,15
C=C(Cl)COc1ccc2c(CCC)cc(=O)oc2c1,21,7,-12,-6,-60,-25
CC(=O)c1ccc(Nc2nc(N3CCOCC3)nc(N3CCOCC3)n2)cc1,nt,3,6,-18,-45,83*
FC(F)(F)c1cc(Cl)c2nc(-c3ccccc3)cn2c1,8,5,12,51*,-21,0
Clc1ccc(CN2CCc3c([nH]c4ccccc34)C2)cc1Cl,nt,2,11,54*,-3,-2
CCOc1cc(-c2c(C)c(CC)nc(N)c2C#N)ccc1O,-10,-2,1,-2,18,16
S=C(NCCc1ccccc1)N1CCC2CC1c1c(Cl)cccc12 (stereo not given),nt,nt,nt,5,3,13
COc1ccc(OC)c(S(=O)(=O)Nc2ccc3c(c2)OCCO3)c1,nt,nt,nt,-7,76*,84*
O=c1[nH]c(-c2ccccc2)nnc1-c1ccccc1,12,-1,1,1,-21,4
SMILES,PPC-1+TRAIL kill,HSP90 inh,Platelet DG rel,C8 TRAIL sens,TROY NFkB inh,TWEAK-Fn14 inh
Cc1ccc(CC(=O)Nc2ccc(Cl)cn2)cc1,nt,-2,8,3,-21,2
CCc1nnc(NC(=O)CSc2ccc(-c3ccc(-n4cccn4)cc3)nn2)s1,nt,nt,0,77*,-58,-40
C[C@@H]1CN([C@H](C)CO)S(=O)(=O)c2ccc(-c3ccc(C(=O)N(C)C)cc3)cc2O[C@H]1CN(C)C(=O)Cc1ccccn1,nt,nt,nt,-17,-9,-1
Cc1ccc(C(=O)Nc2cccc(C(F)(F)F)c2)cc1NC(=O)c1nccnc1N,-8,nt,-3,54*!,-12,-85
O=C1c2ccccc2C(c2nnnn2-c2ccc3c(c2)OCCO3)N1Cc1cccnc1 (stereo not given),nt,nt,nt,3,-2,-8
CN=c1sc(C(=O)Nc2ccccc2)c(C)n1C,-2,-5,2,2,-3,-13
CC(C)(C)c1ccc(OCCCC(=O)Nc2nnc(C3CC3)s2)cc1,nt,nt,nt,-3,-12,27
COc1cccc(CNC(=O)CCS(=O)(=O)c2ccc3c(c2)NC(=O)CO3)c1,nt,0,-5,-7,-18,7
O=C(CP(=O)(c1ccccc1)c1ccccc1)Nc1nc2ccc(Cl)cc2s1,22,0,-20,3,-2,18
CCOc1cc(CNCCc2ccc(S(N)(=O)=O)cc2)ccc1OCc1ccc(Cl)cc1,27,4,5,73*,29,86*
COc1cc2[nH]c(=O)n(CCCCCC(=O)N3CC=C(c4ccccc4)CC3)c(=O)c2cc1OC,13,1,3,19,26,59*
O=C(O)CCn1cc(/C=C/C(=O)c2ccc(Cl)cc2)c(-c2ccc(Br)cc2)n1,11,-6,nt,0,18,60*
Cc1ccc(S(=O)(=O)Nc2cc3c(cc2C#N)OCO3)cc1C(N)=O,nt,-5,3,-6,2,29
CC(C)(C)OC(=O)N[C@@H](Cc1ccccc1)C(=O)N[C@@H](CO)[C@H](O)[C@@H]1C[C@@H]1C(=O)NC1CC1,nt,-3,-2,7,5,22
COc1cccc(CN(C)CC(=O)Nc2cccc(C(F)(F)F)c2)c1OC,8,1,4,-5,6,74*
CN(C)S(=O)(=O)c1cccc(NC(=O)c2ccccc2SCC(=O)N2CCCC2)c1,nt,nt,nt,-14,0,3
COc1cccc(-c2cc(C(=O)Nc3ccncc3)c3ccccc3n2)c1,nt,0,-7,4,4,89*
Cc1cccc(Oc2nc3ccccn3c(=O)c2/C=C(\C#N)C(=O)NC2CCS(=O)(=O)C2)c1C (stereo not given),nt,11,57*,-11,5,-2
Nc1ncc([N+](=O)[O-])c(N2CCCCCC2)n1,nt,-2,3,-1,33,75*
Cc1cc(C)cc(NC(=O)CCn2ccnc2)c1,nt,0,-1,1,-13,27

# High-throughput results (PubChem)
